# Reference: the OligoGym collection
# Biological target: TRAPPC2
# Test: pooled miR-30 sensor sort-seq; sequence = guide strand
# Conditions: shRNA
row,Sequence,sensor-assay potency score (higher = more potent)
1,TGTCAAATGCACTTGATCGAAT,-0.613
2,TTTCTGTCAAATGCACTTGATC,-1.44
3,TTCAAGTACATGTTGTTCGATA,-0.28
4,TTGATCGAATAGGAGAATTGGG,-0.578
5,ATGAGCTATGAACTGGTTCAGA,-1.51
6,ATGCACTTGATCGAATAGGAGA,-1.42
7,TCGTTGAACTTGTCCACAGTTT,-0.427
8,TTGTCTTATGTCATGAAGCATA,-1.65
9,TTATTCCATCTTCTTGTCTTAT,-1.23
10,TTTATTCCATCTTCTTGTCTTA,-0.31

# Biological target: TRIL
# Test: as above
# Conditions: shRNA
row,Sequence,sensor-assay potency score (higher = more potent)
1,TTGGTTATGAAGTTGCCGCCGA,-0.156
2,AACTTGTTGAAGTCGCATGGGT,-0.301
3,ATGAACTTGTTGAAGTCGCATG,-1.34
4,TTGCACAGAATGAACTTGTTGA,0.574
5,TAGAAATCGCCCCTGCTGCTGG,-0.425
6,TTGCCGTCTAGATCCAGCCGAT,-0.561
7,TAGGTGAGCACGTCGTGGGGGC,-0.151
8,TTGTACTGCAGGTCCAGCCGTC,-0.188
9,TTGACTAGACTCTCCAGGCCCT,-0.105
10,TTGCAGCTGCTGGTCATCCAGG,-1.05
11,TTCTTGTGCAGGTCTAGGGACT,-1.42
12,TACAGCTCTTCCAGCCGCGAGA,-1.34
